Only some compounds are listed: those with a hit (about 0.93% of all), similar ones and a draw of the others.
NFkB transloc pot: enhances IL-1B driven NFkB nuclear translocation; actives 0.3% (n = 94,000); AID 819; HUVEC IL-1B NFkB p65 nuclear translocation imaging; activation, % at 2 µM;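 active = activation above 40%, about the mean plus 3 SD, also judged a hit on visual image review; inconclusive = activation above 40% but not a hit on visual review; inactive = activation not above 40% and no visual hit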;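 also: percent activation is computed from the nuclear over cytoplasmic p65 intensity ratio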
Phagocyt inh: macrophage phagocytosis inhibition; J774A.1 macrophage IgG-bead phagocytosis, imaging; inhibition, % at 5 µM; actives 0.07% (n = 110,000); AID 1029;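 active = inhibition above the mean of the plate negative controls plus 5 SD, cut at about 13% in these data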;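 also: phagocytic index as fraction of beads internalized from green versus red external bead signal; plate controls were DMSO negative control for no effect and cytochalasin-D positive control for full effect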
HUVEC tox TNFa: toxic to HUVEC cells under TNF alpha stimulation. actives 0.17% (n = 93,000). cell count reduction, % at 2 µM. HUVEC TNFalpha-stimulated, Hoechst cell count, imaging;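 active = cell count reduction exceeding the screen mean by over 5 SD, scaled to untreated wells per plate, cut at about 78% in these data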;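 also: cells counted after 24 h of TNF alpha exposure following the 1 h pretreatment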
IL1B NFkB inh: blocks IL-1B driven NFkB nuclear translocation in HUVEC cells; HUVEC IL-1B NFkB p65 nuclear translocation imaging; inhibition, % at 2 µM; actives 0.43% (n = 94,000);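 active = inhibition above about 30% together with a positive call from visual inspection of the well image, limit read from the data; inconclusive = inhibition above a set limit but visual check negative; inactive = inhibition not above a set limit, visual check negative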;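 also: nuclear over cytoplasmic p65 intensity ratio measured by imaging; 0% = IL-1B stimulated DMSO wells and 100% = unstimulated DMSO wells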
HUVEC tox IL1B: toxic to HUVEC cells under IL-1B stimulation. HUVEC cell count loss, Hoechst imaging, IL-1B stimulated. cell count reduction, % at 2 µM. actives 0.41% (n = 94,000). AID 845;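 active = cell count reduction more than 3 SD above the screen-wide mean, cut at about 70% in these data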;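 also: normalized per plate to untreated control cells as the no-loss baseline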
Starred values were filed as active, the others as inactive.

CNP1(NC)=NC(C(F)(F)F)=NC(C(F)(F)F)=N1 was read as NFkB transloc pot 7, Phagocyt inh 0, HUVEC tox TNFa -34, IL1B NFkB inh -7 and HUVEC tox IL1B -9.
COc1cc(OC)cc(-n2nc(C(=O)N3CCC4(CC3)OCCO4)c3ccccc3c2=O)c1 was read as Phagocyt inh -3.
Screening CN1CCC(n2nccc2N)CC1 returned NFkB transloc pot -36, Phagocyt inh -1, HUVEC tox TNFa -26, IL1B NFkB inh 36* and HUVEC tox IL1B 16.
OCC12CO[C@@H]3c4ccccc4[C@H](OC1)N32 (stereo partly specified) was read as NFkB transloc pot 17, Phagocyt inh 1, HUVEC tox TNFa -14, IL1B NFkB inh -17 and HUVEC tox IL1B 5.
Screening CCN(CC)CCN=Cc1c(O)n(Cc2ccccc2)c(=O)[nH]c1=O returned NFkB transloc pot 11, Phagocyt inh 104*, HUVEC tox TNFa -3, IL1B NFkB inh -11 and HUVEC tox IL1B -8.
`CCCCn1c(O)c(C=NC2CCCCC2N)c(=O)[nH]c1=O` (stereo unspecified) gave NFkB transloc pot -99, Phagocyt inh 1, HUVEC tox TNFa 7, IL1B NFkB inh 99* and HUVEC tox IL1B 84*.
For CC1CCC/C=C/C2CC(O)CC2C(O)/C=C/C(=O)O1 (stereo unspecified) the results were NFkB transloc pot -3, Phagocyt inh 3, HUVEC tox TNFa 87*, IL1B NFkB inh 3 and HUVEC tox IL1B -19.
Screening Clc1ccccc1CNC1CN2CCC1CC2 (stereo unspecified) returned Phagocyt inh -7.
`Cc1ccc2c(c1)CC1(CN2C)C(=O)NC(=O)N(CCC2=CCCCC2)C1=O` (stereo unspecified) gave NFkB transloc pot 66*, Phagocyt inh 0, HUVEC tox TNFa -30, IL1B NFkB inh -66 and HUVEC tox IL1B 7.
`O=C(c1ccc2c(c1)ncn2C1CCCCC1)N1CCC2(CC1)OCCO2` gave NFkB transloc pot 7, HUVEC tox TNFa 80*, IL1B NFkB inh -7 and HUVEC tox IL1B 16.
Screening Cc1ccc2c(c1)C1CN(C)CCC1N2C(=O)Nc1cccc(C(F)(F)F)c1 (stereo unspecified) returned NFkB transloc pot -30, HUVEC tox TNFa -20, IL1B NFkB inh 30* and HUVEC tox IL1B 40.
O=C(c1cc2ccccn2n1)N1CCC2(CC1)OCCO2 was read as NFkB transloc pot inconclusive, Phagocyt inh -3, HUVEC tox TNFa 4, IL1B NFkB inh -50 and HUVEC tox IL1B -18.
`CSc1ccc(CNC2CN3CCC2CC3)cc1` (stereo unspecified) gave NFkB transloc pot -1, Phagocyt inh -2, HUVEC tox TNFa 86*, IL1B NFkB inh 1 and HUVEC tox IL1B -1.
`Cc1ccc(CS(=O)(=O)CCC(=O)N2CCC3(CC2)OCCO3)cc1` gave NFkB transloc pot 19, Phagocyt inh -1, HUVEC tox TNFa -4, IL1B NFkB inh -19 and HUVEC tox IL1B 92*.
For CCc1ccc(N2C(=O)NC(=O)C(Cc3ccc(OC)cc3OC)C2=O)cc1 (stereo unspecified) the results were NFkB transloc pot 4, Phagocyt inh 1, HUVEC tox TNFa 7, IL1B NFkB inh -4 and HUVEC tox IL1B 10.
For O=C(Cn1cc(C(=O)c2ccccc2)c2ccccc21)NCc1ccco1 the results were NFkB transloc pot -93, Phagocyt inh 3, HUVEC tox TNFa 1, IL1B NFkB inh 93* and HUVEC tox IL1B 88*.
Screening C[C@H]1CCC[C@@H](O)CCC/C=C/c2cc(O)cc(O)c2C(=O)O1 returned NFkB transloc pot 13, Phagocyt inh 0, HUVEC tox TNFa -47, IL1B NFkB inh -13 and HUVEC tox IL1B -7.
Screening Cc1nn(Cc2ccccc2)c(C)c1C(=O)OCC(=O)NC1CCS(=O)(=O)C1 (stereo unspecified) returned Phagocyt inh 0.
`C=CCOC(=O)C1=C(C)OC(N)=C(C#N)C12C(=O)N(CN1CCOCC1)c1ccccc12` (stereo unspecified) gave NFkB transloc pot -6, Phagocyt inh 0, HUVEC tox TNFa 91*, IL1B NFkB inh 6 and HUVEC tox IL1B -7.
Screening Nc1ccnn1C1CCNCC1 returned NFkB transloc pot 5, Phagocyt inh 0, HUVEC tox TNFa -3, IL1B NFkB inh -4 and HUVEC tox IL1B -16.
Screening CN1c2ccc([N+](=O)[O-])cc2CC2(C(=O)NC(=O)N(c3ccc(Br)cc3)C2=O)C1c1ccccc1 (stereo unspecified) returned Phagocyt inh -1.
For CCOC(=O)C1SC2(C(F)F)CC1(O)c1c(c(OC)c3occc3c1OC)O2 (stereo unspecified) the results were NFkB transloc pot 0, Phagocyt inh 0, HUVEC tox TNFa -6, IL1B NFkB inh 0 and HUVEC tox IL1B -16.
Screening COc1ccc(-c2cc(C(F)(F)F)n3nc(C(=O)N4CCC5(CC4)OCCO5)cc3n2)cc1OC returned NFkB transloc pot -1, Phagocyt inh -1, HUVEC tox TNFa -1, IL1B NFkB inh 1 and HUVEC tox IL1B 89*.
Screening COC(=O)C1CN(C#N)N(c2ccc(Cl)cc2)C12c1ccccc1-c1ccccc12 (stereo unspecified) returned NFkB transloc pot -65, IL1B NFkB inh 65* and HUVEC tox IL1B 21.
Screening OC1(c2ccccc2F)CC2CCC(C1)N2CCN1CCOCC1 (stereo unspecified) returned NFkB transloc pot -1, Phagocyt inh -1, HUVEC tox TNFa -17, IL1B NFkB inh 1 and HUVEC tox IL1B 26.
Screening CCOC(=O)C1=C(C)OC(N)=C(C#N)C12C(=O)N(C)c1ccccc12 (stereo unspecified) returned NFkB transloc pot -5, HUVEC tox TNFa -4, IL1B NFkB inh 5 and HUVEC tox IL1B -2.

Source: PubChem (several laboratories)
